Assay outcomes deposited in PubChem by National Center for Advancing Translational Sciences (NCATS).
uPA generation – qHTS for Inhibitors of Cell Surface uPA Generation | cell surface uPA generation assay, qHTS | Potency, µM (doses to about 38.3 µM), inactives show at the highest dose activity change, negative = inhibition, actives largely listed as inhibitors | 0.31% of 330,000 active; active = well fitted inhibition curve with a large enough effect; inconclusive = small, poorly fitted or top-dose-only effect; inactive = no such curve, though single readings can be large or run the other way; tested in mouse RAW 264.7 cells; also: potency is read from the fitted curve at half-maximal effect; nearly all actives have a fitted effect of over 55% in size
IL1B secr inh – qHTS for Inhibitors of Inflammasome Signaling: IL-1-beta AlphaLISA Primary Screen; THP-1 LPS/ATP IL-1B secretion, AlphaLISA, 16 h; hits give low values; activity change, % at 57.5 µM; 4.7% of 360,000 active; in the data active = activity change below about -50%; inconclusive = mostly about -30% to -49%
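Secreted IL-1B measured by AlphaLISA bead assay after 16 h compound exposure of THP-1 cells; compounds (final up to 57.5 uM) added 1 h before LPS (250 ng/mL) and ATP (1.25 mM) stimulation; lower signal means less secretion.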
DT40 TDP1 CPT – qHTS for Inhibitors of human tyrosyl-DNA phosphodiesterase 1 (TDP1): qHTS in cells in presence of CPT | Potency, µM (highest dose often 46.2 µM), for inactives: at the highest dose activity change, negative = growth inhibition, hits mostly inhibitors | 12% of 420,000 active | AID 686979, 2013 | chicken DT40 Tdp1-/-;hTDP1 cells + 20 nM CPT, ATP luminescence, 48 h; also: potency is read from the fitted curve at half-maximal effect; nearly all actives have a fitted effect of over 55% in size
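Chicken DT40 Tdp1-/- cells stably complemented with human TDP1 were seeded at 400 cells/well in medium containing 20 nM camptothecin, exposed to pin-transferred compounds, and grown at 37 °C for at least 48 hr. Viability was read as ATP luminescence.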
HT1080-NT tox – qHTS for induction of synthetic lethality in tumor cells producing 2HG: qHTS for the HT-1080-NT fibrosarcoma cell line; Potency, µM (highest dose often 46.1 µM), inactives show top-dose activity, negative = less viability, actives largely listed as cytotoxic; 1.6% of 360,000 active; HT-1080-NT fibrosarcoma viability, CellTiter-Glo ATP luminescence, 48 h;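 also: NT is the 2HG producing partner of a matched IDH1 knockdown line; potency is read from the fitted curve at half-maximal effect; 0% = DMSO-treated cells and -100% = media-only wells without cells; nearly all actives have a fitted effect of over 55% in size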
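750 cells/well, RPMI + 5% FBS; 2 h settle, compound pin-transfer, 48 h at 37 degrees C. CellTiter-Glo 10 min RT, luminescence. Normalized to DMSO and media-only wells.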
HT1080 IDH1KD tx – qHTS for induction of synthetic lethality in tumor cells producing 2HG: qHTS for the HT-1080-IDH1KD cell line | HT-1080 IDH1 knockdown viability, ATP luminescence, 48 h | Potency, µM (titrated, usually from 46.1 µM), inactives show top-dose activity, negative = toxicity, most hits filed as cytotoxic | 2% of 360,000 active | AID 686971, 2013;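 also: potency is read from the fitted curve at half-maximal effect; 0% = DMSO wells and -100% = cell-free medium wells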
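Cytotoxicity counter-line: IDH1KD HT-1080, 48 h, CellTiter-Glo. Curves classed by r2, magnitude and activity.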
TDP1 cell noCPT – qHTS for Inhibitors of human tyrosyl-DNA phosphodiesterase 1 (TDP1): qHTS in cells in absence of CPT. 15% of 420,000 active. Potency, µM (top dose mostly 46.2 µM), without a hit: top-dose activity change, negative = growth inhibition, actives largely listed as inhibitors. DT40 Tdp1-/- hTDP1 cells, no CPT, ATP luminescence, 48 h. AID 686978, 2013; also: potency is read from the fitted curve at half-maximal effect; nearly all actives have a fitted effect of over 55% in size
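Seeded 400 DT40-hTDP1 cells/well (vehicle DMSO, no 20 nM CPT); pinned compounds; ≥48 hr at 37 °C; CellTiter-Glo luminescence as viability measure.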
An asterisk follows results filed as active; [ ] = remark or other dose. The list is not random: actives were taken first. Their share in the collection is about 19%. Unless noted, calls follow the shape of the dose curve; as a rule, active = well fitted curve in the direction sought with a large enough effect; inconclusive = small, poorly fitted or top-dose-only effect, or another doubt; inactive = no such curve, though single readings can be large; an effect the other way counts as inactive or inconclusive. Unless noted, % is scaled to controls: 0 for no effect and ±100 for the full control effect.

CCOC(=O)c1c(C)[nH]c(C)c1C(=O)COC(=O)/C=C/c1ccc(OC)cc1 was read as uPA generation 2.5µM*, IL1B secr inh 9, DT40 TDP1 CPT 7.3µM*, HT1080-NT tox inconclusive, HT1080 IDH1KD tx 15µM* and TDP1 cell noCPT 8.2µM*.
Screening Nc1ncnc(Nc2ccccc2Cl)n1 returned uPA generation -10%, IL1B secr inh -23, DT40 TDP1 CPT 0%, HT1080-NT tox 15%, HT1080 IDH1KD tx 14% and TDP1 cell noCPT 0%.
`CC1CCCCC1NC(=O)COC(=O)c1ccc(N(C)C)cc1` (configuration not stated) gave uPA generation 1%, IL1B secr inh -15, DT40 TDP1 CPT inconclusive, HT1080-NT tox 9%, HT1080 IDH1KD tx -1% and TDP1 cell noCPT 13µM*.
`CCN1CCN(C(=O)c2sc3ncnc(NCC4CCCO4)c3c2C)CC1` (configuration not stated) gave DT40 TDP1 CPT -2% and TDP1 cell noCPT -15%.
For CCC(=O)N1CCc2cc(S(=O)(=O)CCC(=O)NCc3ccccc3Cl)ccc21 the results were DT40 TDP1 CPT inconclusive and TDP1 cell noCPT -28%.
Cc1ccc(C)c(NC(=O)CC2Sc3ccccc3NC2=O)c1 (configuration not stated) was read as uPA generation 10%, IL1B secr inh 10, DT40 TDP1 CPT -23%, HT1080-NT tox 0%, HT1080 IDH1KD tx 1% and TDP1 cell noCPT -22%.
`CN(C(=O)c1ccco1)c1nc(CC(=O)Nc2ccccc2)cs1` gave uPA generation -5%, IL1B secr inh -2, DT40 TDP1 CPT -32%, HT1080-NT tox 0%, HT1080 IDH1KD tx -8% and TDP1 cell noCPT inconclusive.
Screening CCN1CCN(S(=O)(=O)c2ccc(Cl)c(C(=O)Nc3nnc(CC(C)C)s3)c2)CC1 returned uPA generation 3%, IL1B secr inh 0, DT40 TDP1 CPT 23µM*, HT1080-NT tox -14%, HT1080 IDH1KD tx -7% and TDP1 cell noCPT inconclusive.
Screening CCC(Cn1nnc2ccccc2c1=O)NC(=O)Nc1cccc(C)c1C (configuration not stated) returned DT40 TDP1 CPT -19% and TDP1 cell noCPT 10%.
For CC(=O)Nc1nc(-c2ccccc2)c(-c2ccccc2)o1 the results were uPA generation 1%, IL1B secr inh -66*, DT40 TDP1 CPT -21%, HT1080-NT tox -8%, HT1080 IDH1KD tx -11% and TDP1 cell noCPT -20%.
CC(C(=O)Nc1cccc(S(=O)(=O)N2CCOCC2)c1)N1CCN(c2ccc(F)cc2)CC1 (configuration not stated) was read as uPA generation -8%, IL1B secr inh 20, DT40 TDP1 CPT 7%, HT1080-NT tox -19%, HT1080 IDH1KD tx -14% and TDP1 cell noCPT inconclusive.
Cc1ccc(Cl)cc1N1CCN(C(=O)CSc2cc(=O)n(C)c3ccccc23)CC1 was read as DT40 TDP1 CPT 15µM* and TDP1 cell noCPT 7.3µM*.
Screening CN(C)c1ccc(-c2nc3ccccc3n2C)cc1 returned uPA generation inconclusive, IL1B secr inh -66*, DT40 TDP1 CPT 13µM*, HT1080-NT tox inconclusive, HT1080 IDH1KD tx 11µM* and TDP1 cell noCPT 13µM*.
CCOc1cc(/C=C2\C(=O)N(c3ccc(C(N)=O)cc3)N=C2C)ccc1OC(=O)c1cccs1 was read as uPA generation -1%, IL1B secr inh -7, DT40 TDP1 CPT 15µM*, HT1080-NT tox inconclusive, HT1080 IDH1KD tx -30% and TDP1 cell noCPT 23µM*.
Screening CN(C)c1ccc(/C=C/c2ccnc3ccccc23)cc1O returned DT40 TDP1 CPT 11µM* and TDP1 cell noCPT 10µM*.
For Cc1ccc(C(=O)N2N=C(c3ccccc3O)CC2c2ccccc2)cc1 (configuration not stated) the results were uPA generation 2%, IL1B secr inh 1, DT40 TDP1 CPT inconclusive, HT1080-NT tox 10%, HT1080 IDH1KD tx 12% and TDP1 cell noCPT 21µM*.
`C#CCN(C[C@H]1[C@H](OC(=O)Nc2c(C)noc2C)[C@H](OC(=O)Nc2c(C)noc2C)C[C@@H](C(=O)OC)[C@H]1C(=O)OC)S(=O)(=O)c1ccc(C)cc1` gave IL1B secr inh -10, DT40 TDP1 CPT 21µM*, HT1080-NT tox 0%, HT1080 IDH1KD tx 2% and TDP1 cell noCPT 15µM*.
Screening CCn1c(CN2CCC(C)CC2)nc2cc(NC(=O)COc3ccc([N+](=O)[O-])cc3)ccc21 returned DT40 TDP1 CPT -20% and TDP1 cell noCPT -19%.
`CCCCOC(=O)c1ccc(-n2nnc3c(sc4nc(C)cc(C)c43)c2=O)cc1` gave DT40 TDP1 CPT -22% and TDP1 cell noCPT inconclusive.
For Cc1ccc(NC(=O)CSc2nnc(-c3cc(C)[nH]n3)n2N)c(C)c1 the results were uPA generation 4%, IL1B secr inh -12, DT40 TDP1 CPT 7%, HT1080-NT tox 10%, HT1080 IDH1KD tx 10% and TDP1 cell noCPT 3%.
C=CCN(c1ccccc1OC)S(=O)(=O)c1ccc(Cl)c(C(=O)NCc2ccco2)c1 was read as IL1B secr inh 26, DT40 TDP1 CPT 18µM*, HT1080-NT tox -2%, HT1080 IDH1KD tx -1% and TDP1 cell noCPT 13µM*.
O=C(c1ccco1)n1nc(-c2cccnc2)nc1NCc1ccco1 was read as uPA generation 1%, IL1B secr inh 6, DT40 TDP1 CPT inconclusive, HT1080-NT tox 0%, HT1080 IDH1KD tx -1% and TDP1 cell noCPT 23µM*.
Screening CCC(c1nnnn1C1CCCC1)N1CCN(c2cccc(OC)c2)CC1 (configuration not stated) returned uPA generation -4%, IL1B secr inh -3, DT40 TDP1 CPT inconclusive, HT1080-NT tox 14%, HT1080 IDH1KD tx 2% and TDP1 cell noCPT 16µM*.
